The text below walks through data of PubChem BioAssay (EPA / NIEHS).

A word on the AC50: it is the concentration giving half of the maximal activity seen.

Read-out in test [1]: Matrix Metallopeptidase 1 (MMP1), MMP1 (gene 4312)
The test can be described thus: BSK_BE3C_MMP1: BioMAP Diversity Plus: BE3C Assay for Matrix Metallopeptidase 1 (MMP1) Biomarker Activity (AID 2283024). To be noted: primary human bronchial epithelial cells; actives raise or lower the signal. The gist of the method: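 Human primary bronchial epithelial cells (BE3C system) dosed for 24 h; MMP-1 quantified by ELISA. Bidirectional fit against DMSO; cytotoxicity tracked in parallel cultures by SRB total-protein staining.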

Test [2] in a line: BSK_3C_Vis: BioMAP Diversity Plus: 3C Assay for Morphology Visualization (AID 2283025).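 Also: fitted both ways so gain or loss versus DMSO counts.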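 As to AC50: light microscopy image of cell morphology used as background control.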 The conditions noted are these: primary human endothelial cells (HUVEC). An outline of the steps:
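Human umbilical vein endothelial cell morphology was inspected by light microscopy 24 h after chemical dosing; scored bidirectionally relative to DMSO.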

Read-out in test [3]: Pselectin, SELP (gene 6403)
Kind of test: BSK_4H_Pselectin: BioMAP Diversity Plus: 4H Assay for Pselectin Biomarker Activity (AID 2283026). The conditions noted are these: primary human endothelial cells (HUVEC); actives raise or lower the signal. The gist of the method:
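Primary human umbilical vein endothelial cells were treated 24 h, and cell-surface P-selectin was then quantified by ELISA. Bidirectional fit versus DMSO; cytotoxicity checked in parallel cultures by SRB total-protein staining.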

Test [4] in a line: BSK_4H_SRB: Viability Assessment in the BioMAP Diversity Plus: 4H Assay (AID 2283027).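 As to AC50: curves fitted both ways versus DMSO so AC50 may be loss or gain.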 The conditions noted are these: primary human endothelial cells (HUVEC). An outline of the steps:
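Human umbilical vein endothelial cells were dosed with chemical and, after 24 h, fixed with 10% TCA, stained with 0.1% sulforhodamine B, and read at 560 nm to give total protein as a cytotoxicity measure. Bidirectional fitting relative to DMSO control.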

Read-out in test [5]: Thrombomodulin, THBD (gene 7056)
The test can be described thus: BSK_3C_Thrombomodulin: BioMAP Diversity Plus: 3C Assay for Thrombomodulin Biomarker Activity (AID 2283029). To be noted: primary human endothelial cells (HUVEC); actives raise or lower the signal. The gist of the method:
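Human umbilical vein endothelial cells were exposed to chemicals for 24 h; cell-surface thrombomodulin quantified by ELISA, with bidirectional fitting against DMSO baseline.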

Read-out in test [6]: Vascular endothelial growth factor receptor 2 (Homo sapiens) (UniProt P35968)
The test can be described thus: BSK_4H_VEGFRII: BioMAP Diversity Plus: 4H Assay for Vascular endothelial growth factor receptor 2 (VEGFR2) Biomarker Activity (AID 2283031). To be noted: primary human endothelial cells (HUVEC); actives raise or lower the signal. The gist of the method: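 Primary human umbilical vein endothelial cells (4H system), 24 h exposure; cell-surface VEGFR2 measured by ELISA. Bidirectional fitting versus DMSO; cytotoxicity checked in parallel by SRB total-protein staining.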

Read-out in test [7]: Human Leukocyte Antigen - DR isotype (HLADR), HLA-DRA (gene 3122)
The test can be described thus: BSK_BE3C_HLADR: BioMAP Diversity Plus: BE3C Assay for Human Leukocyte Antigen - DR isotype (HLADR) Biomarker Activity (AID 2283032). The conditions noted are these: primary human bronchial epithelial cells; actives raise or lower the signal. An outline of the steps:
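Human primary bronchial epithelial cells (BE3C system) exposed to compound for 24 hours; cell-surface HLA-DR measured by ELISA, fitted bidirectionally relative to DMSO. Total protein by SRB in parallel cultures tracked cytotoxicity.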

Read-out in test [8]: Vascular cell adhesion molecule 1 (VCAM1), VCAM1 (gene 7412)
The test can be described thus: BSK_4H_VCAM1: BioMAP Diversity Plus: 4H Assay for Vascular cell adhesion molecule 1 (VCAM1) Biomarker Activity (AID 2283033). The conditions noted are these: primary human endothelial cells (HUVEC); actives raise or lower the signal. The gist of the method:
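Primary human umbilical vein endothelial cells, 4H stimulation system, treated for 24 h; cell-surface VCAM-1 quantified by ELISA. Bidirectional fitting against DMSO; cytotoxicity tracked by SRB total-protein staining in parallel cultures.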

Read-out in test [9]: Interferon-gamma inducible Protein 10 (IP10), CXCL10 (gene 3627)
The test can be described thus: BSK_BE3C_IP10: BioMAP Diversity Plus: BE3C Assay for Interferon-gamma inducible Protein 10 (IP10) Biomarker Activity (AID 2283034). The conditions noted are these: primary human bronchial epithelial cells; actives raise or lower the signal. The gist of the method: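 Primary human bronchial epithelial cells, with IP-10 measured by ELISA 24 hours after chemical dosing. Bidirectional fit against DMSO; cytotoxicity checked by SRB total protein staining in parallel cultures.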

Read-out in test [10]: Monokine induced gamma interferon (MIG), CXCL9 (gene 4283)
The test can be described thus: BSK_BE3C_MIG: BioMAP Diversity Plus: BE3C Assay for Monokine induced gamma interferon (MIG) Biomarker Activity (AID 2283035). The conditions noted are these: primary human bronchial epithelial cells; actives raise or lower the signal. The gist of the method: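 ELISA read-out of MIG in human lung bronchial epithelial primary cultures, 24 h post-dosing. Bidirectional curve fit vs DMSO baseline.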

Read-out in test [11]: Transforming growth factor beta 1 (TGFb1), TGFB1 (gene 7040)
The test can be described thus: BSK_BE3C_TGFb1: BioMAP Diversity Plus: BE3C Assay for Transforming growth factor beta 1 (TGFb1) Biomarker Activity (AID 2283036). To be noted: primary human bronchial epithelial cells; actives raise or lower the signal. The gist of the method: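 Primary human bronchial epithelial cells dosed with chemical; TGF-b1 measured by ELISA 24 h after dosing. Bidirectional curve fitting against DMSO negative control; SRB total-protein staining in parallel cultures gauged cytotoxicity.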

Read-out in test [12]: Plasminogen activator inhibitor-1 (PAI1), SERPINE1 (gene 5054)
Kind of test: BSK_BE3C_PAI1: BioMAP Diversity Plus: BE3C Assay for Plasminogen activator inhibitor-1 (PAI1) Biomarker Activity (AID 2283037). The conditions noted are these: primary human bronchial epithelial cells; actives raise or lower the signal. An outline of the steps: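 Primary human bronchial epithelial cells (BE3C system) exposed 24 h; PAI-1 quantified by ELISA. Parallel sulforhodamine B staining of total protein flags cytotoxicity. Bidirectional fit versus DMSO.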

Read-out in test [13]: urokinase plasminogen activator (uPA), PLAU (gene 5328)
Kind of test: BSK_BE3C_uPA: BioMAP Diversity Plus: BE3C Assay for urokinase plasminogen activator (uPA) Biomarker Activity (AID 2283038).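 Also: uPA protein level quantified by ELISA in cell cultures; uPA read one day after compound addition.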 To be noted: primary human bronchial epithelial cells; actives raise or lower the signal. An outline of the steps:
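Primary human bronchial epithelial cells, uPA measured by ELISA 24 h after dosing. Bidirectional change relative to DMSO; cytotoxicity checked in parallel cultures by sulforhodamine B total-protein staining.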

Read-out in test [14]: Urokinase-type plasminogen activator receptor (uPAR), PLAUR (gene 5329)
The test can be described thus: BSK_BE3C_uPAR: BioMAP Diversity Plus: BE3C Assay for Urokinase-type plasminogen activator receptor (uPAR) Biomarker Activity (AID 2283039).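 Also: cells exposed to compound for one day before measurement.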 To be noted: primary human bronchial epithelial cells; actives raise or lower the signal. The gist of the method: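 Primary human bronchial epithelial cells dosed for 24 h; uPAR quantified by ELISA with bidirectional fitting against DMSO. Overt cytotoxicity assessed in parallel cultures by SRB total-protein staining (0.1% SRB, 560 nm).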

Read-out in test [15]: Interleukin-6 (IL6), IL6 (gene 3569)
The test can be described thus: BSK_CASM3C_IL6: BioMAP Diversity Plus: CASM3C Assay for Interleukin-6 (IL6) Biomarker Activity for (AID 2283040). To be noted: primary human coronary artery smooth muscle cells; actives raise or lower the signal.

Read-out in test [16]: Tissue plasminogen activator (tPA), PLAT (gene 5327)
Kind of test: BSK_BE3C_tPA: BioMAP Diversity Plus: BE3C Assay for Tissue plasminogen activator (tPA) Biomarker Activity (AID 2283041).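 Also: tPA level quantified by ELISA one day after compound addition.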 The conditions noted are these: primary human bronchial epithelial cells; actives raise or lower the signal. An outline of the steps:
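Primary human bronchial epithelial cells in the BE3C system, exposed to compound for 24 h. tPA was quantified by ELISA; DMSO served as baseline, with gain or loss of signal fitted. Cytotoxicity checked in parallel cultures by SRB total-protein staining.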

Read-out in test [17]: Interleukin-8 (IL8), CXCL8 (gene 3576)
Kind of test: BSK_CASM3C_IL8: BioMAP Diversity Plus: CASM3C Assay for Interleukin-8 (IL8) Biomarker Activity (AID 2283042).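 Also: IL-8 protein level quantified by ELISA.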 To be noted: primary human coronary artery smooth muscle cells; actives raise or lower the signal.

Read-out in test [18]: Human Leukocyte Antigen - DR isotype (HLADR), HLA-DRA (gene 3122)
Kind of test: BSK_CASM3C_HLADR: BioMAP Diversity Plus: CASM3C Assay for Human Leukocyte Antigen - DR isotype (HLADR) Biomarker Activity (AID 2283043).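 Also: cell-surface HLA-DR protein level quantified by ELISA.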 To be noted: primary human coronary artery smooth muscle cells; actives raise or lower the signal.

Read-out in test [19]: Urokinase-type plasminogen activator receptor (uPAR), PLAUR (gene 5329)
The test can be described thus: BSK_4H_uPAR: BioMAP Diversity Plus: 4H Assay for Urokinase-type plasminogen activator receptor (uPAR) Biomarker Activity (AID 2283030). The conditions noted are these: primary human endothelial cells (HUVEC); actives raise or lower the signal. An outline of the steps:
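Human umbilical vein endothelial cells in the 4H system, 24 h after chemical dosing. Cell-surface uPAR measured by ELISA, fitted in both directions versus DMSO; cytotoxicity checked by SRB total protein in parallel cultures.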

Molecules are shown by their SMILES. Activity calls are given as the source filed them. The calls were made as follows: active = hit-call score of the fitted dose curve at least 0.9, where 1 is the maximum; inactive = score below 0.9.

Turning to `CCOP(=S)(OCC)SCCS(=O)(=O)CC`, the result in test [1], in test [2], in test [3], in test [4], in test [5] and in [6] was inactive. Besides, the outcome in test [7], in [8], in test [9], in [10], in test [11] and in [12] was inactive. Besides, the result in test [13], in test [14], in test [15], in [16], in [17] and in test [18] was inactive.

With `Nc1ccc(-c2ccc(N)c(Cl)c2)cc1Cl`, the outcome in test [1], in test [3], in test [5], in test [6], in [7] and in test [9] was inactive. For the same compound, the outcome in [10], in test [11], in [12], in [13], in [14] and in test [15] was inactive. The outcome in test [17] and in test [18] was inactive. The AC50 in [2] is 13.7 µM (active); in [4], 2.76 µM (active); in [8], 9.55 µM (active).

In the case of `Oc1ccc(-c2ccccc2)cc1`, the result in [1], in [2], in test [3], in test [4], in test [5] and in test [19] was inactive. Further, the outcome in [6], in test [7], in test [8], in [9], in test [10] and in [11] was inactive. Further, the result in [12], in [13], in test [14], in test [17] and in test [18] was inactive.

With `NC(=S)Nc1ccccc1`, the outcome in [1], in test [2], in test [3], in test [4], in test [5] and in test [19] was inactive. Also, the outcome in test [6], in [7], in test [8], in test [9], in test [10] and in [11] was inactive. Besides, the result in [12], in [13], in test [14], in test [15], in test [17] and in [18] was inactive.

For the compound `O=C(O)C(Cl)(Cl)Cl`, the outcome in test [1], in test [2], in [3], in [4], in test [5] and in test [6] was inactive. Besides, the outcome in test [7], in test [8], in test [9], in [10], in test [11] and in test [12] was inactive. The result in test [13], in test [14], in test [15], in test [16], in test [17] and in test [18] was inactive.

As for `NC(=O)O`, the result in test [1], in [2], in [3], in test [4], in [5] and in [19] was inactive. The result in [6], in test [7], in test [8], in test [9], in test [10] and in [11] was inactive. Further, the outcome in test [12], in test [13], in test [14], in test [15], in test [16] and in [17] was inactive. For the same compound, the result in [18] was inactive.
